# Results as given in PubChem BioAssay.
# Several values for one entry are separate records, joined by “and”; a condition that tells them apart may be missing. Equal entries are not always repeated. Inconclusive results are not listed. Activity calls are given as the source filed them.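 The calls were made as follows, unless noted: active = normalized viability below 100% at a tested concentration; inactive = the rest.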
# What was measured:
# [1] = viability loss in pontine glioma line – cell-based, SU-DIPG-XVII, MIPE5.0, CellTiter-Glo, qHTS, dose response (AID 1347060; cut-off not given, nearly all actives have AC50 up to about 26 µM;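 as to AC50: cells exposed to compound for 48 hours before viability readout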); conditions: CellTiter-Glo ATP luminescence
# [2] = viability loss in pontine glioma line – cell-based, SU-DIPG-XIII, MIPE4.0, CellTiter-Glo, qHTS, dose response (AID 1347061; cut-off not given, nearly all actives have AC50 up to about 37 µM;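 also: cells exposed to compound for 48 hours before readout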); conditions: CellTiter-Glo ATP luminescence
# [3] = viability loss in pontine glioma line – cell-based, JHH-DIPG-1, MIPE4.0, CellTiter-Glo, qHTS, dose response (AID 1347062; cut-off not given, nearly all actives have AC50 up to about 27 µM;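 as to AC50: cells exposed to compound for two days before readout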); conditions: JHH-DIPG-1 viability, CellTiter-Glo ATP luminescence
# [4] = viability loss in pontine glioma line – cell-based, SU-DIPG-IV, MIPE4.0, CellTiter-Glo, qHTS, dose response (AID 1347063; cut-off not given, nearly all actives have AC50 up to about 30 µM;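 also: compound exposure lasted 48 hours before the viability readout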); conditions: CellTiter-Glo ATP luminescence
# [5] = viability loss in pontine glioma line – cell-based, SU-DIPG-XIII, MIPE5.0, CellTiter-Glo, qHTS, dose response (AID 1347064; cut-off not given, nearly all actives have AC50 up to about 23 µM;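 as to AC50: cells exposed to compound for 48 hours before the viability read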); conditions: CellTiter-Glo ATP luminescence
# [6] = viability loss in pontine glioma line – cell-based, SU-DIPG-XXV, MIPE5.0, CellTiter-Glo, qHTS, dose response (AID 1347065; cut-off not given, nearly all actives have AC50 up to about 26 µM;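 also: cells exposed to compound for 48 hours before ATP readout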); conditions: CellTiter-Glo ATP luminescence
# [7] = JHH-DIPG-1 glioma cell viability, MIPE5.0 library, CellTiter-Glo luminescence, qHTS (AID 1347067; cut-off not given, nearly all actives have AC50 up to about 26 µM;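 also: cells exposed to compound for 48 hours before readout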); conditions: JHH-DIPG-1 glioma viability, CellTiter-Glo ATP luminescence
# [8] = growth inhibition of DIPG cells – cell-based, MIPE5.0 library, qHTS (AID 1347068; cut-off not given, nearly all actives have IC50 up to about 30 µM;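 as to IC50: cells exposed to compound for 48 hours before viability readout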); conditions: SU-DIPG-XXV viability
# [9] = viability loss with induced miR-34 in A549 – imaging, A549 dox-inducible miR-34, nuclei and caspase counts, primary screen (AID 1347080;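 active = compounds whose cell count with miR-34 switched on is under 0.7 times the count with it off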); conditions: A549 miR-34 inducible, Hoechst nuclei count, 48 h
# [10] = MELAS cybrid and Rieske KO viability enhancers – cell-based, MELAS cybrids, Rieske KO mouse fibroblasts, CellTiter-Glo, primary screen (AID 1508586;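 active = mean z-score across replicates of 1.96 or higher in either the MELAS or the Rieske mutant cell line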;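 also: z relative to plate mean and SD of compound and empty wells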); conditions: low glucose
# [11] = growth inhibition of DIPG cells – cell-based, MIPE4.0 library, CellTiter-Glo luminescence, qHTS (AID 1347066; cut-off not given, nearly all actives have AC50 up to about 30 µM;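 also: cells exposed to compound for 48 hours before readout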); conditions: SU-DIPG-VI viability, CellTiter-Glo ATP luminescence
# [12] = compounds altering HSF1 focus formation in cells – imaging, Selleck Cancer Library (AID 1347162; in the data active = plate-normalised HSF1 focus index below about 0.46); conditions: human cells, HSF1 nuclear foci imaging, at 10 µM; SSMD: measured here: HSF1 foci SSMD mean; cell count: measured here: cell number; plate-normalised HSF1 focus index: stronger effect = lower value
# [13] = drug combination growth inhibition, ovarian cancer – cell-based, oncology-focused library, rucaparib conditional, profiling panel (AID 1508598); conditions: patient-derived ovarian cancer cells, CellTiter-Glo viability, 144 h, stronger effect = lower value
# [14] = stronger effect = lower value, cell number ratio, induced over uninduced
# [15] = measured here: relative caspase fold change +Dox/-Dox
# [16] = measured here: total cells with miR-34 induction, stronger effect = lower value
# [17] = measured here: total cells without miR-34 induction
compound,measurement,setting,value
O=C1c2cccc(O)c2C(=O)c2c(O)cc(CO)cc21,outcome,[1],inactive
same,outcome,[2],inactive
same,outcome,[3],inactive
same,outcome,[4],inactive
same,outcome,[5],inactive
same,outcome,[6],inactive
same,outcome,[7],inactive
same,outcome,[8],inactive
same,fold change,[9]; [14],0.954 (inactive)
same,fold change,[9]; [15],0.691
same,cell count,[9]; [16],7900
same,cell count,[9]; [17],8280
same,z-score,"[10]; MELAS cybrid survival, CellTiter-Glo 48 h, stronger effect = higher value",-0.27 (inactive)
same,z-score,"[10]; Rieske KO mouse fibroblast survival, CellTiter-Glo 72 h",0.836
c1ccc(-c2nn3c(c2-c2ccnc4cc(OCCN5CCOCC5)ccc24)CCC3)nc1,outcome,[1],inactive
same,outcome,[2],inactive
same,outcome,[3],inactive
same,outcome,[4],inactive
same,outcome,[5],inactive
same,outcome,[11],inactive
same,outcome,[7],inactive
same,SSMD,[12],2.44
same,cell count,[12],6520
same,plate-normalised HSF1 focus index,[12],1.13 (inactive)
COc1cc2c(cc1OC)CN(CCc1ccc(NC(=O)c3cccc4c(=O)c5cccc(OC)c5[nH]c34)cc1)CC2,outcome,[1],inactive
same,AC50,[2],8.33 µM (active)
same,outcome,[3],inactive
same,outcome,[4],inactive
same,outcome,[5],inactive
same,outcome,[6],inactive
same,outcome,[7],inactive
same,outcome,[8],inactive
same,SSMD,[12],4.27
same,cell count,[12],6980
same,plate-normalised HSF1 focus index,[12],1.26 (inactive)
Cc1nc(N)ncc1-c1nc(N2CCOCC2)c2sc(C(C)(C)O)cc2n1,AC50,[1],1.66 µM (active)
same,AC50,[2],7.43 µM (active)
same,AC50,[3],1.32 µM (active)
same,AC50,[4],0.332 µM (active)
same,AC50,[5],3.32 µM (active)
same,AC50,[6],1.05 µM (active)
same,IC50,[8],4.68 µM (active)
Nc1cccc2c1CN([C@H]1CCC(=O)NC1=O)C2=O,outcome,[1],inactive
same,outcome,[2],inactive
same,outcome,[3],inactive
same,outcome,[4],inactive
same,outcome,[5],inactive
same,outcome,[7],inactive
same,outcome,[8],inactive
CC(/C=C/C(=O)NO)=C\[C@@H](C)C(=O)c1ccc(N(C)C)cc1,AC50,[1],0.332 µM (active)
same,AC50,[2],7.43 µM (active)
same,AC50,[3],1.48 µM (active)
same,AC50,[4],0.59 µM (active)
same,AC50,[5],0.209 µM (active)
same,AC50,[6],0.372 µM (active)
same,AC50,[7],0.525 µM (active)
same,fold change,[9]; [14],0.973 (inactive) and 1 (inactive)
same,fold change,[9]; [15],1.51 and 0.994
same,cell count,[9]; [16],926 and 1160
same,cell count,[9]; [17],952 and 1150
same,SSMD,[12],-1.78
same,cell count,[12],7010
same,plate-normalised HSF1 focus index,[12],0.921 (inactive)
same,viability,"[13]; at 0.000305 µM, OCI-C5x cells, with rucaparib 10 µM, 100% = cells with rucaparib alone",111% (inactive)
same,viability,"[13]; at 0.000305 µM, OCI-C5x cells, without rucaparib",91.4% (active)
same,viability,"[13]; at 0.000305 µM, OCI-P5x cells, with rucaparib 20 µM, 100% = cells with rucaparib alone",77.4% (active)
same,viability,"[13]; at 0.000305 µM, OCI-P5x cells, without rucaparib",83.4% (active)
same,viability,"[13]; at 0.00122 µM, OCI-C5x cells, with rucaparib 10 µM, 100% = cells with rucaparib alone",117% (inactive)
same,viability,"[13]; at 0.00122 µM, OCI-C5x cells, without rucaparib",102% (inactive)
same,viability,"[13]; at 0.00122 µM, OCI-P5x cells, with rucaparib 20 µM, 100% = cells with rucaparib alone",82.5% (active)
same,viability,"[13]; at 0.00122 µM, OCI-P5x cells, without rucaparib",83.5% (active)
same,viability,"[13]; at 0.00488 µM, OCI-C5x cells, with rucaparib 10 µM, 100% = cells with rucaparib alone",107% (inactive)
same,viability,"[13]; at 0.00488 µM, OCI-C5x cells, without rucaparib",105% (inactive)
same,viability,"[13]; at 0.00488 µM, OCI-P5x cells, with rucaparib 20 µM, 100% = cells with rucaparib alone",75.8% (active)
same,viability,"[13]; at 0.00488 µM, OCI-P5x cells, without rucaparib",89.8% (active)
same,viability,"[13]; at 0.0195 µM, OCI-C5x cells, with rucaparib 10 µM, 100% = cells with rucaparib alone",115% (inactive)
same,viability,"[13]; at 0.0195 µM, OCI-C5x cells, without rucaparib",109% (inactive)
same,viability,"[13]; at 0.0195 µM, OCI-P5x cells, with rucaparib 20 µM, 100% = cells with rucaparib alone",81.7% (active)
same,viability,"[13]; at 0.0195 µM, OCI-P5x cells, without rucaparib",76.1% (active)
same,viability,"[13]; at 0.0781 µM, OCI-C5x cells, with rucaparib 10 µM, 100% = cells with rucaparib alone",42.3% (active)
same,viability,"[13]; at 0.0781 µM, OCI-C5x cells, without rucaparib",17.8% (active)
same,viability,"[13]; at 0.0781 µM, OCI-P5x cells, with rucaparib 20 µM, 100% = cells with rucaparib alone",50.3% (active)
same,viability,"[13]; at 0.0781 µM, OCI-P5x cells, without rucaparib",51.8% (active)
same,viability,"[13]; at 0.313 µM, OCI-C5x cells, with rucaparib 10 µM, 100% = cells with rucaparib alone",8.25% (active)
same,viability,"[13]; at 0.313 µM, OCI-C5x cells, without rucaparib",6.7% (active)
same,viability,"[13]; at 0.313 µM, OCI-P5x cells, with rucaparib 20 µM, 100% = cells with rucaparib alone",13% (active)
same,viability,"[13]; at 0.313 µM, OCI-P5x cells, without rucaparib",12.1% (active)
same,viability,"[13]; at 1.25 µM, OCI-C5x cells, with rucaparib 10 µM, 100% = cells with rucaparib alone",4.57% (active)
same,viability,"[13]; at 1.25 µM, OCI-C5x cells, without rucaparib",4.64% (active)
same,viability,"[13]; at 1.25 µM, OCI-P5x cells, with rucaparib 20 µM, 100% = cells with rucaparib alone",2.76% (active)
same,viability,"[13]; at 1.25 µM, OCI-P5x cells, without rucaparib",2.28% (active)
same,viability,"[13]; at 5 µM, OCI-C5x cells, with rucaparib 10 µM, 100% = cells with rucaparib alone",5% (active)
same,viability,"[13]; at 5 µM, OCI-C5x cells, without rucaparib",4.88% (active)
same,viability,"[13]; at 5 µM, OCI-P5x cells, with rucaparib 20 µM, 100% = cells with rucaparib alone",0.994% (active)
same,viability,"[13]; at 5 µM, OCI-P5x cells, without rucaparib",1.21% (active)
